Measured values as given in PubChem BioAssay AID1159580 (chemical genetic matrix, 2015).
Several values for one entry are separate records, joined by “and”; a condition that tells them apart may be missing. Equal entries are not always repeated. Screen size: about 5,500 compounds; about 2,000 (36%) were called active. About 18% were inconclusive and are not listed. Cut-off read from the data, not from the text of the source: active = normalized growth mostly below about 0.91 (no sharp cut-off); inconclusive = no clear call, values can overlap the other calls; inactive = mostly above about 0.92. This is one part of the list.

Assay: chemical genetic growth profiling, strain panel (AID 1159580);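 note: tested at 20 µM; growth read once vehicle control cultures reached saturation at 30 °C; 1 = growth at the plate median or of vehicle wells; lower values mean less growth of the strain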
Settings: S. cerevisiae deletion strains, growth OD

Measured: normalized growth

COc1ccc(OC)c(C(O)C(C)N)c1 (stereo not given)
inactive: locus YAL013W, strain DEP1, active compounds read low 1.02 and 1.01 | locus YAL021C, strain ccr4, active compounds read low 1 | locus YAL026C, strain drs2, active compounds read low 0.993 | locus YAL030W, strain snc1, active compounds read low 0.998 | locus YAL040C, strain CLN3, active compounds read low 0.977 | locus YBL061C, strain skt5, active compounds read low 0.996 | locus YBR009C, strain hhf1, active compounds read low 1.01 | locus YBR021W, strain FUR4, active compounds read low 1.01 | locus YBR023C, strain chs3, active compounds read low 0.998 | locus YBR171W, strain sec66, active compounds read low 0.991 | locus YBR229C, strain ROT2, active compounds read low 1.02 | locus YBR231C, strain swc5, active compounds read low 0.977 | locus YBR279W, strain paf1, active compounds read low 1 | locus YCL011C, strain gbp2, active compounds read low 1.01 | locus YCL016C, strain dcc1, active compounds read low 1.01 | locus YCL029C, strain bik1, active compounds read low 0.99 | locus YCL061C, strain MRC1 (second series), active compounds read low 1.02 | locus YCL061C, strain MRC1, active compounds read low 0.99 | locus YCL069W, strain vba3, active compounds read low 1 | locus YCR088W, strain abp1, active compounds read low 0.998 | locus YDL005C, strain med2, active compounds read low 0.994 | locus YDL035C, strain GPR1, active compounds read low 1.01 | locus YDL040C, strain nat1, active compounds read low 0.996 | locus YDL074C, strain BRE1, active compounds read low 1.05 | locus YDL101C, strain DUN1, active compounds read low 1.03 | locus YDL134C, strain PPH21, active compounds read low 1.03 | locus YDL185W, strain tfp1, active compounds read low 0.988 | locus YDL192W, strain arf1, active compounds read low 0.99 | locus YDR001C, strain nth1, active compounds read low 0.99 | locus YDR069C, strain doa4, active compounds read low 0.999 | locus YDR101C, strain arx1, active compounds read low 0.981 | locus YDR137W, strain rgp1, active compounds read low 1.03 | locus YDR150W, strain NUM1, active compounds read low 1.02 | locus YDR159W, strain sac3, active compounds read low 1.01 | locus YDR162C, strain NBP2, active compounds read low 1.05 | locus YDR195W, strain ref2 0.948 | locus YDR297W, strain sur2, active compounds read low 0.998 | locus YDR318W, strain mcm21, active compounds read low 0.977 | locus YDR334W, strain swr1, active compounds read low 0.993 | locus YDR335W, strain msn5, active compounds read low 0.997 | locus YDR363W, strain ESC2, active compounds read low 1.03 | locus YDR388W, active compounds read low 0.977 | locus YDR392W, strain spt3, active compounds read low 1.01 | locus YDR502C, strain sam2, active compounds read low 1 | locus YEL003W, strain gim4, active compounds read low 1 | locus YEL037C, strain rad23, active compounds read low 0.991 | locus YEL061C, strain CIN8 (second series), active compounds read low 0.983 | locus YEL061C, strain CIN8, active compounds read low 1.01 | locus YER002W, strain NOP16, active compounds read low 0.993 | locus YER015W, strain faa2, active compounds read low 0.99 | locus YER016W, strain bim1, active compounds read low 0.998 | locus YER110C, active compounds read low 0.981 | locus YER111C, strain swi4, active compounds read low 1 | locus YER155C, strain BEM2 (second series), active compounds read low 0.988 | locus YER155C, strain BEM2, active compounds read low 1.01 | locus YER167W, strain BCK2, active compounds read low 1.01 | locus YFR010W, strain ubp6, active compounds read low 0.99 | locus YGL078C, strain dbp3, active compounds read low 0.997 | locus YGL086W, strain mad1, active compounds read low 0.983 | locus YGL167C, strain pmr1, active compounds read low 0.998 | locus YGL173C, strain kem1, active compounds read low 0.991 | locus YGL227W, strain vid30, active compounds read low 0.991 | locus YGL240W, strain doc1, active compounds read low 0.981 | locus YGL248W, strain PDE1, active compounds read low 1.03 | locus YGL253W, strain hxk2, active compounds read low 0.998 | locus YGR078C, strain PAC10, active compounds read low 1.04 | locus YGR135W, strain pre9, active compounds read low 1.03 | locus YGR229C, strain SMI1, active compounds read low 1.03 | locus YGR252W, strain gcn5, active compounds read low 0.947 | locus YHR013C, strain ard1, active compounds read low 0.99 | locus YHR027C, strain rpn1, active compounds read low 1 | locus YHR030C, strain SLT2, active compounds read low 1 and 1.03 | locus YHR079C, strain IRE1 (second series), active compounds read low 0.988 | locus YHR079C, strain IRE1, active compounds read low 1.05 | locus YHR094C, strain hxt1, active compounds read low 0.99 | locus YHR129C, strain ARP1, active compounds read low 1.01 | locus YHR142W, strain chs7, active compounds read low 1.01 | locus YHR200W, strain rpn10, active compounds read low 0.993 | locus YIL066C, strain RNR3, active compounds read low 1.01 | locus YIL073C, strain SPO22, active compounds read low 1 | locus YIL125W, strain kgd1, active compounds read low 0.995 | locus YIR030C, strain dcg1, active compounds read low 0.988 | locus YJL092W, strain hpr5, active compounds read low 0.997 | locus YJL095W, strain BCK1 (second series), active compounds read low 0.997 | locus YJL095W, strain BCK1, active compounds read low 1.04 and 1.03 | locus YJL115W, strain asf1, active compounds read low 0.99 | locus YJL129C, strain trk1, active compounds read low 0.997 | locus YJL134W, strain LCB3, active compounds read low 1.01 | locus YJL154C, strain vps35, active compounds read low 0.998 | locus YJL164C, strain tpk1, active compounds read low 1.01 | locus YJL166W, strain qcr8, active compounds read low 0.974 | locus YJL168C, strain set2, active compounds read low 0.989 | locus YJL187C, strain SWE1 (second series), active compounds read low 1.02 | locus YJL187C, strain SWE1, active compounds read low 1 | locus YJR043C, strain POL32, active compounds read low 0.977
